Bioassay records (PubChem BioAssay)
Tb PYK inh: qHTS of Trypanosoma Brucei Inhibitors. pyruvate kinase (Trypanosoma brucei), Q57TT1. TbPYK enzyme, Kinase-Glo Plus ATP luminescence, 45 min. Potency, µM (titrated, usually from 76.8 µM), usual class: inhibitors. actives 0.12% (n = 410,000). AID 624173, 2012; also: nearly all actives have a fitted effect of over 50% in size
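In this concentration-response screen, enzyme-free wells defined baseline while DMSO plates tracked drift. Each reaction combined TbPYK, substrate, compound and 130 uM ADP for 45 min at room temperature. Kinase-Glo Plus luminescence gave the signal.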
RE007 growth inh: qHTS Assay for Inhibitors of the HIV-1 protein Vpr; S. pombe RE007 Vpr strain, BacTiter-Glo ATP luminescence, 24 h; Potency, µM (doses to about 92.2 µM), hits mostly inhibitors; actives 0.21% (n = 360,000); AID 651644, 2012; active = well fitted falling curve with a large enough effect; inconclusive = small, poorly fitted or top-dose-only effect; inactive = no such curve, though single readings can be large or run the other way; also: nearly all actives have a fitted effect of over 50% in size
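Fission yeast strain RE007, carrying one chromosomally integrated HIV-1 vpr copy, was seeded at OD 0.01 in PMG+AL medium with 23 nL pinned compound. After 24 h at 30 °C and 99% humidity, viability was read by BacTiter-Glo luminescence.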
Sm TGR block: qHTS Assay for the Inhibitors of Schistosoma Mansoni Peroxiredoxins; Potency, µM (titrated, usually from 114 µM), most hits filed as inhibitors; purified TGR, DTNB reduction, TNB absorbance 405 nm; actives 3% (n = 360,000); Schistosoma mansoni thioredoxin glutathione reductase (TGR), Q962Y6; also: nearly all actives have a fitted effect of over 60% in size
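First, TGR (20 nM dispensed) and NADPH were mixed with compound. Second, a 15 min room-temperature incubation followed. Third, further NADPH and then DTNB were added to start the reaction. Finally, TNB absorbance was monitored kinetically.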
HCMV inh: qHTS Assay for inhibitors of the human cytomegalovirus (HCMV); HFF cells, HCMV-luciferase reporter, 72 h; active compounds read low; activity change, negative = inhibition, % at 57.5 µM; actives 4.5% (n = 410,000); in the data active = activity change below about -60%; inconclusive = no clear call, values can overlap the other calls; inactive = above about -39%
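Screen run at 2 compound doses on HFFs infected with reporter HCMV, MOI 1 PFU/cell. Luciferase activity from cell lysates at 72 h post infection gave inhibition relative to buffer-only and Salinomycin wells.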
FMDV inh: High Throughput Screening for Foot and Mouth Disease Virus Antivirals | AID 1159524, 2015 | FMDV antiviral cell-based qHTS | actives 1.2% (n = 410,000) | Potency, µM (doses to about 57.9 µM), actives largely listed as inhibitors; calls by dose curve; tested in HEK293T cells; also: read-out not given here; nearly all actives have a fitted effect of over 45% in size
Giardia FBPA inh: qHTS Assay for Inhibitors of Fructose-1,6-bisphosphate Aldolase from Giardia Lamblia; A8B2U2; purified Giardia FBPA; Potency, µM (top dose mostly 59.6 µM), actives largely listed as inhibitors; actives 0.71% (n = 290,000); AID 2451, 2010; also: nearly all actives have a fitted effect of over 55% in size
Target sequence (A8B2U2 whole entry, looked up): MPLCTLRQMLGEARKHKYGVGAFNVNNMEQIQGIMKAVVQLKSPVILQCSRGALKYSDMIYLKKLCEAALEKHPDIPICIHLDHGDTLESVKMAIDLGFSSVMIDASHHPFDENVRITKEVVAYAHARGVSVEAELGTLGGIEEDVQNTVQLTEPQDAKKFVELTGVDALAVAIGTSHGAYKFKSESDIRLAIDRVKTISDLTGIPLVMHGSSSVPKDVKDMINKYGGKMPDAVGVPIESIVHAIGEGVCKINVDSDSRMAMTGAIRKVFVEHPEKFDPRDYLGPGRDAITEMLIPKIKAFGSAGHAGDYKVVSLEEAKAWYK
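Giardia FBPA (40 nM reagent) was preincubated 10 min at RT with compound (up to 57.5 uM final), then substrate plus GAPDH/TPI/NAD/arsenate coupling system with diaphorase/resazurin was added; resorufin fluorescence (525/598 nm) was read after 20 min.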
A number is an active result; . = inactive; ? = inconclusive; / = no result given; + = active, no number; [ ] = dose if it differs, or a comment. Rows were chosen to be rich in hits. Some 7.7% of all compounds tested hit in one or more screens of this group. Unless noted, calls follow the shape of the dose curve; as a rule, active = well fitted curve in the direction sought with a large enough effect; inconclusive = small, poorly fitted or top-dose-only effect, or another doubt; inactive = no such curve, though single readings can be large; an effect the other way counts as inactive or inconclusive.

SMILES | Tb PYK inh | RE007 growth inh | Sm TGR block | HCMV inh | FMDV inh | Giardia FBPA inh
CCCn1c(/C=N/Nc2nc3ccccc3[nH]2)nc2ccccc21 | . | . | . | -99.5 | ? | .
CCCCn1c(SCC(=O)Nc2ccc(OC)cc2)nc2ccc(N3CCOCC3)cc2c1=O | / | .[3.69 µM] | 28.2µM | . | . | ?
CCc1nn2c(=O)cc(COC(=O)c3ccc(NC(=O)COc4ccccc4C)cc3)nc2s1 | . | / | . | . | . | /
Cc1oc(-c2ccc(C(=O)NCCN(C)C)cc2)nc1CS(=O)(=O)c1ccccc1 | . | / | . | -70 | . | /
Cc1cccc(NC(=O)/C(=C\c2ccco2)NC(=O)c2cccs2)c1 | . | . | 50µM | . | . | .
Cn1c(=O)c([N+](=O)[O-])c(N2CCSCC2)c2ccccc21 | . | . | . | ? | ? | .
O=C(NCCc1ccc(Cl)cc1)c1ccc(CS(=O)(=O)Cc2ccccc2F)o1 | . | / | . | . | 40µM | /
Cc1ccc(C)c(-n2c3nc(=O)[nH]c(=O)c-3cc3cc([N+](=O)[O-])ccc32)c1 | . | . | . | ? | 28µM | ?
CCOC(=O)C1=C[C@@H](C(C)(C)C)N(S(=O)(=O)c2ccc(C)cc2)[C@H]1c1ccc(Cl)c(Cl)c1 | . | . | / | -87.7 | ? | /
CN(C(=O)CSc1nc2ccc(NC(=O)COc3ccc(F)cc3)cc2s1)c1ccccc1 | . | / | . | -70 | ? | /
Cc1c(C(=O)NCc2ccc3c(c2)OCO3)sc(=O)n1Cc1ccc(-c2ccccc2)cc1 | . | .[18.4 µM] | / | -67 | . | /
Cc1ccc(CNC(=O)CN(c2ccc(C(C)C)cc2)S(=O)(=O)c2c(C)n[nH]c2C)cc1 | . | / | . | . | . | /
NC(=O)NC(=O)C(c1ccccc1)N1CCN(S(=O)(=O)Cc2ccccc2)CC1 (configuration not stated) | . | . | . | -88 | . | /
CC(C)(C)c1ccc(C(=O)NNC(=O)c2cccc(Br)c2)cc1 | . | . | . | -72.6 | . | .
CCC(=O)N1CCc2cc(Br)cc(S(=O)(=O)NCCCN(C)Cc3ccccc3)c21 | . | . | . | -67 | . | .
COc1ccc(C2NC(=O)N(C)C3=C2C(=O)N(c2ccc(F)cc2)C3)cc1 (configuration not stated) | . | / | . | . | . | /
Cc1cccc(OCC(O)Cn2c(=N)n(Cc3ccccc3)c3ccccc32)c1 (configuration not stated) | . | . | . | . | ? | .
CCN(CC)CC(C)(C)C(=O)/C=C/c1ccc(/C=C/C(=O)C(C)(C)CN(CC)CC)cc1 | . | . | / | . | 3.5µM | /
COc1cccc(CNC(=O)c2ccc3c(c2)c(C)c(C)n3Cc2ccccc2)c1OC | .[15.4 µM] | / | . | ? | . | /
CN1C(=O)C(=Cc2ccc(N3CCOCC3)o2)C(=O)N(C)C1=S | . | . | . | . | . | .
O=C1c2cccc3cccc(c23)C(=O)N1OS(=O)(=O)c1ccccc1 | . | . | . | . | . | .
CSc1c(CC(=O)Nc2ccc(F)cc2)n(Cc2ccccc2)c2ccccc12 | . | . | . | -62.1 | . | .
COc1ccccc1C(CC(=O)c1ccccc1)CC(=O)c1ccccc1 | . | . | . | -76.9 | . | .
Cc1ccc(-n2c(C)cc(C(=O)CSc3nncs3)c2C)cc1 | . | . | . | -71 | / | .
Cc1c(C(=O)NCc2ccccn2)sc(=O)n1Cc1ccc(-c2ccccc2)cc1 | . | .[18.4 µM] | / | . | . | /
SMILES | Tb PYK inh | RE007 growth inh | Sm TGR block | HCMV inh | FMDV inh | Giardia FBPA inh
C=C1C(=O)O[C@H]2C[C@@H](C)[C@@H]3C=CC(=O)[C@@]3(C)C[C@H]12 | . | . | 35µM | -99 | 25µM | .
Cc1nc2ccc(S(=O)(=O)CCC(=O)Nc3ccc(F)cc3C)cc2s1 | . | / | . | . | . | /
O=C1C=C(c2ccccc2)C(=O)N1Nc1ccccc1 | ? | ? | 14µM | . | 35µM | .
Cc1nc(C)c(C(=O)NNS(=O)(=O)c2ccc3ccccc3c2)s1 | . | . | . | -73 | . | .
COc1ccc(S(=O)(=O)Cc2ccc(C(=O)NCc3ccccn3)o2)cc1 | . | . | 35µM | . | . | .
Cc1ccc(S(=O)(=O)NCCN2CCOCC2)s1 | . | . | . | -67.0 | . | /
Cc1nc2cc(NC(=O)N3CCN(c4ccccn4)CC3)ccc2o1 | . | . | . | . | . | .
Cc1ccc(/C=C/c2onc(C)c2S(=O)(=O)N2CCC(C(=O)NCc3ccc(OC(C)C)cc3)CC2)cc1 | . | / | . | . | . | /
CCN1C(=O)[C@H]2[C@@H]3[C@H](O)[C@H](O)CC(=O)[C@H]3CC[C@H]2C1=O | / | / | / | / | / | .[12.9 µM]
CNC1CCc2cc(OC)c(OC)c(OC)c2-c2ccc(OC)c(=O)cc21 (configuration not stated) | . | / | / | / | / | /
O=C(NCC1CCC2(CCN(Cc3cccc(-c4ccco4)c3)CC2)O1)c1ccccc1 (configuration not stated) | / | / | / | / | . | /
Cc1nnc(SCC(=O)NCc2cccc(F)c2)c2nn(-c3ccccc3)c(C)c12 | . | / | . | -61 | ? | /
CCOc1cc2[nH]c(=O)n(CCC(=O)N3CCN(c4cccc(Cl)c4)CC3)c(=O)c2cc1OCC | . | / | . | . | ? | /
CCN(C(C)=O)c1cnc(C=NNC(N)=S)c2ccccc12 | . | . | / | -97 | . | /
CCOC(=O)c1cnc2c(F)ccc(F)c2c1Sc1ccccc1 | . | . | 16µM | . | . | .
COC(=O)[C@@H]1[C@@H](CO)[C@@H]2Cn3c(ccc(Br)c3=O)[C@H]1N2S(=O)(=O)c1cccc(C)c1 | / | / | / | . | / | /
CCOc1cccc(C2C(C#N)=C(N)Oc3cc(C)oc(=O)c32)c1OCC (configuration not stated) | . | . | . | . | . | .
c1ccc(CN2CCN(c3nc(-c4ccccn4)nc4ccccc34)CC2)cc1 | . | . | . | -99 | . | .
CCC(=O)OCCNc1cc(Sc2nc3ccccc3s2)c2nonc2c1[N+](=O)[O-] | . | ? | 0.251µM | . | 25.1µM | ?
COc1ccc(/C=N/NC(=O)c2cccnc2)cc1COc1ccc([N+](=O)[O-])cc1 | . | . | . | ? | 28µM | .
CCCc1nnc(NC(=O)c2nc(S(=O)(=O)Cc3cccc(C)c3)ncc2Cl)s1 | . | . | 35µM | -101 | 28µM | /
O=C(CCCCn1c(=O)c2ccccc2n(CC(=O)Nc2cccc(F)c2)c1=O)NCCc1ccccc1 | . | / | . | . | . | /
CN(Cc1ccccc1)C(=O)c1cc(-c2cccc(Cl)c2)on1 | . | / | . | . | . | /
O=C(O)c1ccccc1-c1ccccc1C(=O)NCc1ccco1 | . | . | 50µM | . | . | .
CC(=O)c1ccc(NC(=O)c2sc3nc4c(cc3c2N)N2CCC4CC2)cc1 | . | / | . | . | ? | /
Cc1cc(Br)cc2c(C(=O)OCC(=O)c3ccccc3)cc(-c3ccccc3)nc12 | . | / | . | . | . | /
COc1ccc(Oc2nc(-c3ccccn3)nc3ccccc23)cc1 | . | . | . | -70 | . | .
